LMP1 NFkB inh – EBV LMP1-driven NF-kappaB luciferase reporter inhibitors, primary screen, cell-based, luminescence, single point. LMP1-induced NF-kappaB luciferase reporter cells. inhibition, % at 12.5 µM. 350,000 tested, 0.69% active. AID 504558, 2011; in the data active = inhibition above about 41%;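 also: 0% = neutral control wells and 100% = reference inhibitor control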
TRPM1 prom inh – inhibitors of MITF-dependent TRPM1 promoter reporter, primary screen, cell-based, SK-MEL-5, single point, luciferase | 330,000 tested, 0.83% active | inhibition, % at 12.5 µM | SK-MEL-5 TRPM1 promoter luciferase, 24 h | AID 488899, 2010;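 active = mean inhibition across replicates of 60% or more, whatever share of single replicates reaches that level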
Shn3 inh set2 – reduction of Shn3 3'UTR firefly luciferase signal, primary screen, Schnurri-3 inhibitor project, cell-based, Clone20 osteoblasts, set 2; 360,000 tested, 0.52% active; inhibition, % at 12.5 µM; Clone20 osteoblast Shn3 3'UTR firefly luciferase, 24 h;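 active = mean inhibition of at least 75% with every replicate also reaching 75%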;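 also: 0% = median of neutral control wells and 100% = pilot-screen positive control compound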
TROY signal inh – inhibitors of TROY-driven NF-kB signaling, primary screen, Q293 LMP1-TROYcd cells, NF-kB luciferase, uHTS | Q293 LMP1-TROYcd NF-kB luciferase reporter, 4 h | inhibition, % at 10 µM | 360,000 tested, 0.98% active | AID 1347056, 2019;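 active = compounds whose plate-normalised and pattern-corrected inhibition of the luciferase reporter signal at the single screening dose is 50% or more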
Peg3 promoter – Peg3 promoter-driven luciferase inhibitors, primary screen, cell-based, HeLa, luciferase luminescence; HeLa PEG-Prom luciferase reporter, overnight; inhibition, % at 20 µM; 360,000 tested, 1.7% active; AID 588405, 2011;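 active = inhibition of at least 50% at 20 µM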
TWEAK-Fn14 inh – inhibitors of TWEAK-Fn14 signaling, primary screen, luciferase reporter cells, uHTS; TWEAK-stimulated Fn14 reporter cells, luciferase luminescence, 8 h; inhibition, % at 10 µM; 360,000 tested, 2% active; AID 1159606, 2016; in the data active = inhibition above about 50%
An asterisk follows results filed as active; . = no result given; ! = not confirmed by another sample. The list is not random: actives were taken first. Their share in the collection is about 4.1%.

SMILES	LMP1 NFkB inh	TRPM1 prom inh	Shn3 inh set2	TROY signal inh	Peg3 promoter	TWEAK-Fn14 inh
Cc1ccccc1Oc1ccc2c(c1)[C@@H]1C[C@H](N(C)C(=O)Nc3cc(Cl)cc(Cl)c3)[C@H]([C@H](C)O)C(=O)N1CC2	13	-7	4	-8	68*	16
COc1cc(OC)c(C2=Nc3ccc(Br)cc3C(c3ccccc3)N2CC(=O)NN)cc1OC (stereo unspecified)	0	-2	-3	-5	-3	3
COc1ccc(C[C@@H]2CN3C(=NC[C@@H]3Cc3ccc(O)cc3)N2C[C@H](C)NC(=O)CCC2CCCCC2)cc1	-3	-17	-6	1	68*	-7
O=C(CSc1nnc(SCc2cccc3ccccc23)s1)N/N=C/c1c[nH]c2ccccc12	-18	10	5	-15	-43	56*
Cc1cc(C)n(-c2nc(Nc3ccccc3C(F)(F)F)nc(-n3nc(C)cc3C)n2)n1	33	7	97*	79*	86*	81*
O=C1c2ccccc2C(=O)N1OS(=O)(=O)c1ccc(F)cc1	10	42	-21	-9	61*	-23
CCC(C)(C)C1CCc2[nH]nc(C(=O)NN)c2C1 (stereo unspecified)	-1	1	1	69*	5	45
CC(C)=CCC/C(C)=C/CNC(=O)C[C@H]1C[C@H](C(=O)N2CCOCC2)[C@@]2(C)c3[nH]c4ccc(Cl)cc4c3CCN2C1=O	1	9	40	51*	56*	51*
Cc1nnc(N2CCCC(C(=O)NCc3ccccc3F)C2)c2nn(-c3ccccc3)c(C)c12 (stereo unspecified)	10	32	16	25	15	-9
COc1ccc(N2C(=O)C(C)(C)C2c2c(O)ccc3ccccc23)cc1 (stereo unspecified)	3	0	-6	25	33	15
CN(C)CCC(c1ccccc1)c1ccccn1 (stereo unspecified)	56*!	-11	-5	0	10	2
Cc1nn2c(N3CCN(C)CC3)cc(C(C)(C)C)nc2c1-c1ccccc1	-13	-14	17	-19	59*	-7
O=C(Nc1nc2ccccc2[nH]1)c1ccccc1OC(F)F	8	1	-36	27	-104	64*
COc1cc(Nc2ccn3nccc3n2)cc(OC)c1OC	.	.	-4	-4	17	5
CCn1cc([N+](=O)[O-])c(C(=O)Nc2ccn(Cc3ccccc3F)n2)n1	-2	13	9	6	-1	-13
O=C(Cc1ccc(-c2ccccc2)cc1)Nc1ccccn1	-2	-63	-40	3	-122	-1
COc1ccccc1-c1cnc2c(c1)C(=O)N([C@@H](C)CO)C[C@H](C)[C@H](CN(C)C)O2	6	.	4	-22	-13	-4
O=C1NC(=S)N/C1=C/c1cccc([N+](=O)[O-])c1	0	-4	-7	-8	-6	-5
O=C1/C(=C/c2ccccc2)CCC1C1CCCC1 (stereo unspecified)	-7	-61	-44	-124	-194	-17
CCOc1ccc(CNc2ccc3c(c2)ncn3C(C)(C)C)cc1	-2	-11	5	-41	-80	-7
CCn1c(=O)c([N+](=O)[O-])c(Cl)c2ccccc21	-4	94*	96*	14	108*	21
COc1ccccc1N(CC(=O)Nc1ccc2c(c1)OCO2)S(=O)(=O)c1ccccc1	9	7	-13	6	26	13
CCCCn1c(NC(=O)c2ccccc2Cl)c(C#N)c2nc3ccccc3nc21	11	3	-4	76*	53*	-32
CCCCCCC1CCC(C(=O)NC(CCSC)C(=O)NC(C(=O)OC)C(C)C)CC1 (stereo unspecified)	5	-3	34	-7	1	14
CCN1C(=O)/C(=C\c2cccn2-c2ccc([N+](=O)[O-])cc2)N(CC)C1=S	-6	4	17	3	14	-52
SMILES	LMP1 NFkB inh	TRPM1 prom inh	Shn3 inh set2	TROY signal inh	Peg3 promoter	TWEAK-Fn14 inh
Cc1ccc(C(C)C)c(OCc2ccc(C(=O)N/N=C/c3ccc(O)cc3O)cc2)c1	17	.	92*	-7	32	27
Nc1cc(N)nc(SCC(=O)c2ccc3c(c2)NC(=O)CO3)n1	44*	5	-2	2	7	-16
CCN(CC(=O)Nc1ccccc1C(F)(F)F)C(=O)c1ccc2[nH]c3c(c2c1)CC(C)CC3 (stereo unspecified)	10	-11	0	-32	5	-39
CC1CCCCC1NC(=O)c1cccc(S(=O)(=O)N2CCN(Cc3ccccc3)CC2)c1 (stereo unspecified)	3	8	61	22	1	11
CC(C)OCCCNC(=S)NNC(=O)c1ccc(Cl)c(Cl)c1	0	-10	-12	-4	-141	6
COc1cc(/C=N/Nc2ccc3ccccc3c2)ccc1OC(=O)c1ccco1	-7	8	-42	46	-127	51*
COc1ccc(-c2nc(-c3ccccn3)ncc2S(C)(=O)=O)cc1	4	-4	14	8	0	-6
O=C(O)c1ccc(CSc2nnc(-c3cccnc3)n2-c2ccc(Br)cc2)cc1	-6	2	9	11	-20	12
CCc1ccc2oc(-c3ccc(OC)cc3)cc(=Nc3c(C)n(C)n(-c4ccccc4)c3=O)c2c1	-48	-70	-2	55*	-177	75*
CN(C)CCCNC(=O)C[C@H]1C[C@H](C(=O)N2CCCCC2)[C@@]2(CCc3ccccc3)c3[nH]c4cc(-c5ccco5)ccc4c3CCN2C1=O	-13	92*	16	9	95*	-21
CN(C)CCN1CCN(C2CN(Cc3ccccc3)S(=O)(=O)C2)CC1 (stereo unspecified)	.	.	3	7	-7	-7
O=C(/C=C/c1cccc(F)c1)N1CCN(c2ccccn2)CC1	-4	-22	-8	-36	-24	-5
Cc1cccc(C)c1NC(=O)CN(C)C(=O)CN1C(=O)NC2(CCCC2)C1=O	1	-1	-24	-13	10	3
CCCCCc1cc(=O)oc2c(C(CCN(CC)CC)c3cc(OC)c(OC)c(OC)c3)c(OC)cc(OC)c12 (stereo unspecified)	0	93*	21	5	105*	-14
Cc1ccc(F)cc1CNC(=O)c1cc(COc2ccc3ncccc3c2)on1	10	-6	84	46	15	75*
CC(=O)/C=C(/C)NC(Cc1c[nH]c2ccccc12)C(=O)O (stereo unspecified)	-10	3	0	51*!	1	1
Cc1cc(C)c(NC(=O)CSc2nc3ccc(NC(=O)CSc4nnnn4Cc4ccccc4)cc3s2)c(C)c1	0	5	5	-27	-29	-14
N=c1c2c(ncn1CCCO)Oc1c(ccc3ccccc13)C2c1ccccc1 (stereo unspecified)	-4	33	-2	5	73*	3
Cc1cc2oc(=O)cc(-c3ccccc3)c2c(C)c1-c1ccc(O)cc1	-9	10	-8	53*	-24	-32
CCS(=O)(=O)c1ccc(OC)c(N=Nc2ccc(O)c3ncccc23)c1	-7	12	40	-7	-2	4

High-throughput results from PubChem.
